Reference: PubChem BioAssay AID1159580 (chemical genetic matrix, 2015)
Among all 5,500 compounds or so, about 2,000 (36%) were called active. Inconclusive results (about 18%) are left out. Cut-off read from the data, not from the text of the source: active = normalized growth mostly below about 0.91 (no sharp cut-off); inconclusive = no clear call, values can overlap the other calls; inactive = mostly above about 0.92. The list shows a part of the results.

Assay: chemical genetic growth profiling, strain panel (AID 1159580);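 note: tested at 20 µM; growth read once vehicle control cultures reached saturation at 30 °C; 1 = growth at the plate median or of vehicle wells; lower values mean less growth of the strain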
Details: growth OD

Measured: normalized growth

CC(C)CCCC(C)C1CCC2C3CC[C@H]4CCCC[C@]4(C)C3CC[C@]12C (some centres not stated)
inactive: S. cerevisiae deletion strains, locus YJR075W, strain HOC1, active compounds read low 0.965 | S. cerevisiae deletion strains, locus YKL009W, strain mrt4, active compounds read low 1.01 | S. cerevisiae deletion strains, locus YKL068W, active compounds read low 0.993 | S. cerevisiae deletion strains, locus YKL085W, strain MDH1 (second series), active compounds read low 1.02 | S. cerevisiae deletion strains, locus YKL085W, strain MDH1, active compounds read low 1.02 | S. cerevisiae deletion strains, locus YKL160W, strain elf1, active compounds read low 0.998 | S. cerevisiae deletion strains, locus YKL190W, strain CNB1, active compounds read low 0.98 | S. cerevisiae deletion strains, locus YKR001C, strain vps1, active compounds read low 0.996 | S. cerevisiae deletion strains, locus YKR026C, strain gcn3, active compounds read low 0.998 | S. cerevisiae deletion strains, locus YKR091W, strain srl3, active compounds read low 1.02 | S. cerevisiae deletion strains, locus YLL001W, strain dnm1, active compounds read low 1.02 | S. cerevisiae deletion strains, locus YLL026W, active compounds read low 1.02 | S. cerevisiae deletion strains, locus YLL041C, strain sdh2, active compounds read low 1.01 | S. cerevisiae deletion strains, locus YLR027C, strain aat2, active compounds read low 1.01 | S. cerevisiae deletion strains, locus YLR039C, strain RIC1, active compounds read low 0.951 | S. cerevisiae deletion strains, locus YLR058C, strain SHM2, active compounds read low 0.967 | S. cerevisiae deletion strains, locus YLR102C, strain apc9, active compounds read low 0.977 | S. cerevisiae deletion strains, locus YLR113W, strain HOG1, active compounds read low 1.03 | S. cerevisiae deletion strains, locus YLR221C, strain rsa3, active compounds read low 1.02 | S. cerevisiae deletion strains, locus YLR258W, strain gsy2, active compounds read low 1.02 | S. cerevisiae deletion strains, locus YLR262C, strain YPT6 (second series), active compounds read low 1.02 | S. cerevisiae deletion strains, locus YLR262C, strain YPT6, active compounds read low 0.945 | S. cerevisiae deletion strains, locus YLR268W, strain sec22, active compounds read low 0.966 | S. cerevisiae deletion strains, locus YLR320W, strain mms22, active compounds read low 1.02 | S. cerevisiae deletion strains, locus YLR330W, strain CHS5, active compounds read low 0.999 | S. cerevisiae deletion strains, locus YLR342W, strain FKS1 (second series), active compounds read low 1.04 | S. cerevisiae deletion strains, locus YLR342W, strain FKS1, active compounds read low 1.02 | S. cerevisiae deletion strains, locus YLR357W, strain rsc2, active compounds read low 1.04 | S. cerevisiae deletion strains, locus YLR370C, strain arc18, active compounds read low 1.02 | S. cerevisiae deletion strains, locus YLR371W, strain rom2, active compounds read low 0.998 | S. cerevisiae deletion strains, locus YLR384C, strain iki3, active compounds read low 1.02 | S. cerevisiae deletion strains, locus YLR418C, strain cdc73, active compounds read low 0.952 | S. cerevisiae deletion strains, locus YML016C, strain PPZ1, active compounds read low 0.986 | S. cerevisiae deletion strains, locus YML032C, strain rad52, active compounds read low 1 | S. cerevisiae deletion strains, locus YML120C, strain ndi1, active compounds read low 1.02 | S. cerevisiae deletion strains, locus YML124C, strain tub3, active compounds read low 1 | S. cerevisiae deletion strains, locus YMR058W, strain fet3, active compounds read low 1.01 | S. cerevisiae deletion strains, locus YMR078C, strain ctf18, active compounds read low 0.99 | S. cerevisiae deletion strains, locus YMR125W, strain sto1, active compounds read low 1.03 | S. cerevisiae deletion strains, locus YMR129W, active compounds read low 1.02 | S. cerevisiae deletion strains, locus YMR205C, strain PFK2, active compounds read low 1.04 | S. cerevisiae deletion strains, locus YMR223W, strain ubp8, active compounds read low 1 | S. cerevisiae deletion strains, locus YMR231W, strain pep5, active compounds read low 1.02 | S. cerevisiae deletion strains, locus YMR263W, strain SAP30, active compounds read low 0.949 | S. cerevisiae deletion strains, locus YMR307W, strain GAS1, active compounds read low 1.07 | S. cerevisiae deletion strains, locus YNL067W, strain RPL9B, active compounds read low 0.953 | S. cerevisiae deletion strains, locus YNL071W, strain lat1, active compounds read low 1.01 | S. cerevisiae deletion strains, locus YNL128W, strain TEP1, active compounds read low 0.941 | S. cerevisiae deletion strains, locus YNL153C, strain GIM3, active compounds read low 0.962 | S. cerevisiae deletion strains, locus YNL183C, strain NPR1, active compounds read low 0.922 | S. cerevisiae deletion strains, locus YNL209W, strain ssb2, active compounds read low 1.02 | S. cerevisiae deletion strains, locus YNL233W, strain BNI4, active compounds read low 0.983 | S. cerevisiae deletion strains, locus YNL248C, strain rpa49, active compounds read low 0.992 | S. cerevisiae deletion strains, locus YNL250W, strain rad50, active compounds read low 0.986 | S. cerevisiae deletion strains, locus YNL271C, strain bni1, active compounds read low 0.993 | S. cerevisiae deletion strains, locus YNL298W, strain CLA4, active compounds read low 0.998 | S. cerevisiae deletion strains, locus YNL307C, strain MCK1, active compounds read low 1.01 | S. cerevisiae deletion strains, locus YNL322C, strain KRE1 (second series), active compounds read low 1.02 | S. cerevisiae deletion strains, locus YNL322C, strain KRE1, active compounds read low 0.971 | S. cerevisiae deletion strains, locus YNR049C, strain mso1, active compounds read low 1.02 | S. cerevisiae deletion strains, locus YNR052C, strain pop2, active compounds read low 0.996 | S. cerevisiae deletion strains, locus YOL006C, strain TOP1, active compounds read low 0.935 | S. cerevisiae deletion strains, locus YOL012C, strain htz1 1.86 | S. cerevisiae deletion strains, locus YOL147C, strain pex11, active compounds read low 0.992 | S. cerevisiae deletion strains, locus YOR001W, strain rrp6, active compounds read low 0.993 | S. cerevisiae deletion strains, locus YOR061W, strain CKA2, active compounds read low 0.964 | S. cerevisiae deletion strains, locus YOR069W, strain VPS5, active compounds read low 1.01 | S. cerevisiae deletion strains, locus YOR070C, strain gyp1, active compounds read low 1.02 | S. cerevisiae deletion strains, locus YOR080W, strain dia2, active compounds read low 1.02 | S. cerevisiae deletion strains, locus YOR083W, strain WHI5, active compounds read low 0.991 | S. cerevisiae deletion strains, locus YOR106W, strain vam3, active compounds read low 1.01 | S. cerevisiae deletion strains, locus YOR136W, strain idh2, active compounds read low 1 | S. cerevisiae deletion strains, locus YOR144C, strain elg1, active compounds read low 0.981 | S. cerevisiae deletion strains, locus YOR184W, strain ser1, active compounds read low 1.01 | S. cerevisiae deletion strains, locus YOR231W, strain MKK1, active compounds read low 0.992 | S. cerevisiae deletion strains, locus YOR265W, strain rbl2, active compounds read low 1.02 | S. cerevisiae deletion strains, locus YOR270C, strain vph1, active compounds read low 1.03 | S. cerevisiae deletion strains, locus YOR290C, strain snf2, active compounds read low 0.984 | S. cerevisiae deletion strains, locus YOR316C, strain cot1, active compounds read low 0.981 | S. cerevisiae deletion strains, locus YPL051W, strain arl3, active compounds read low 0.997 | S. cerevisiae deletion strains, locus YPL055C, strain LGE1, active compounds read low 0.934 | S. cerevisiae deletion strains, locus YPL078C, strain atp4, active compounds read low 0.996 | S. cerevisiae deletion strains, locus YPL106C, strain sse1, active compounds read low 1.05 | S. cerevisiae deletion strains, locus YPL240C, strain hsp82, active compounds read low 1 | S. cerevisiae deletion strains, locus YPL241C, strain CIN2, active compounds read low 0.993 | S. cerevisiae deletion strains, locus YPL256C, strain CLN2, active compounds read low 0.978 | S. cerevisiae deletion strains, locus YPR119W, strain clb2, active compounds read low 0.999 | S. cerevisiae deletion strains, locus YPR141C, strain kar3, active compounds read low 0.966 | S. cerevisiae deletion strains, locus YPR163C, strain tif3, active compounds read low 1 | S. cerevisiae deletion strains, locus YPR167C, strain met16, active compounds read low 0.982 | S. cerevisiae deletion strains, strain wtn01, active compounds read low 0.982 | S. cerevisiae strains, strain wild type, active compounds read low 0.984
